697 NFkB inh = lowers PMA/ionomycin-induced NF-kB signal in 697 B cells | 697 B-cell NF-kB luciferase reporter, 16 h | inhibition, % at 4 µM | hit rate 0.33% among 330,000 | AID 435022; in the data active means inhibition above about 35%
aSyn 5UTR inh = 5' untranslated region of α-synuclein, MLPCN primary screen; hit rate 0.82% among 300,000; alpha-synuclein 5'UTR reporter, inhibitor activity; inhibition, % (tested at 7.5 µM); in the data active means inhibition above about 60%;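 further: H4 neuroglioblastoma cells stably carrying SNCA 5'UTR luciferase fusion; 0% = DMSO wells and 100% = positive control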
CSC inhib = blocks cancer stem cells; cancer stem cell-like cells viability, luminescence; inhibition, % at 7.5 µM; hit rate 1.1% among 300,000; AID 2717; in the data active means inhibition above about 75%; tested in HMLE shEcad cells
Mdm2-MdmX inh = disrupts the human Mdm2-MdmX interaction. O15151+Q00987. SaOS-2 split-luciferase Mdm2/MdmX complementation, luminescence. inhibition, % at 8 µM. hit rate 3% among 330,000. AID 485346;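 active means inhibition of at least 50% at 8 µM in the primary screen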
Target sequence (O15151 whole entry, looked up): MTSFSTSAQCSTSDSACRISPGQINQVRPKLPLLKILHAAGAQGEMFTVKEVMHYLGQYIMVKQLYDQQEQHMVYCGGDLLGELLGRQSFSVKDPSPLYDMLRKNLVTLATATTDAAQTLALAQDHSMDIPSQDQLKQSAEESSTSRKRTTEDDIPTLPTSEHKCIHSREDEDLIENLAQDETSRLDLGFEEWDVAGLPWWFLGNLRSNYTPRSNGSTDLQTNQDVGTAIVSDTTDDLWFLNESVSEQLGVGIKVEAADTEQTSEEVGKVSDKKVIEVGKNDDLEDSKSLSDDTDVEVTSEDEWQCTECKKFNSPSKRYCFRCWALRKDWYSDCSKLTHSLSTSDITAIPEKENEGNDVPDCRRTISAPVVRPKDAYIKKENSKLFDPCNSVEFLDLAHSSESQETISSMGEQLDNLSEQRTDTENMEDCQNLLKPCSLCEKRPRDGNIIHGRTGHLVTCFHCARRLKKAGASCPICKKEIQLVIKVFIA
Target sequence (Q00987 whole entry, looked up): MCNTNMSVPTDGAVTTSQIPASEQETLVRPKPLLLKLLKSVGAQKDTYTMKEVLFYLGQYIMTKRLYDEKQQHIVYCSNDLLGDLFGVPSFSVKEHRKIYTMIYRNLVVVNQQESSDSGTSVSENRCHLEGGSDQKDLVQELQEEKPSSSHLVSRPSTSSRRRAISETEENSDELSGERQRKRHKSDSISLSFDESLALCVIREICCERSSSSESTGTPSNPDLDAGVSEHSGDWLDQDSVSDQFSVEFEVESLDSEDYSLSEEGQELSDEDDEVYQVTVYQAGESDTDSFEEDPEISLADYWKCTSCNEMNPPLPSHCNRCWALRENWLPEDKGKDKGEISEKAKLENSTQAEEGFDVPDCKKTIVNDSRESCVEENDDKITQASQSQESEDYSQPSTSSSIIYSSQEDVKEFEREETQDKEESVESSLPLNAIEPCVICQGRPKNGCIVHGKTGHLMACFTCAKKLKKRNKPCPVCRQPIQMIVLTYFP
Gli-Sufu antag = blocks Gli-Sufu signaling in a luciferase reporter; AID 588413; hit rate 0.74% among 340,000; inhibition, % at 5 µM; Sufu-KO-LIGHT fibroblasts, Gli luciferase reporter luminescence;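 active means inhibition above about 55%, limit read from the data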;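 further: 0% = DMSO-treated cells and 100% = wells with medium but no cells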
Jurkat NFkB inh = lowers PMA/ionomycin-induced NF-kB signal in Jurkat cells. hit rate 0.53% among 330,000. inhibition, % at 4 µM. PMA/ionomycin-induced NF-kB luciferase reporter, luminescence; in the data active means inhibition above about 50%
Gli antag conf = confirmation of Gli-SUFU pathway antagonists. inhibition, % at 5 µM. hit rate 40% among 2,500. shares compounds with Gli-Sufu antag. Sufu-KO-LIGHT cells, Gli luciferase reporter, luminescence. AID 602428;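 active means mean inhibition at 5 µM reaching about 45%, limit read from the data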;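 further: plate controls were DMSO-treated cells for no effect and wells lacking cells for full effect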
Gli cytotox = cytotoxic in Gli-SUFU antagonist counter-screen | AID 651994 | shares compounds with Gli-Sufu antag | cytotoxicity, % at 5 µM | hit rate 32% among 2,500 | Sufu-KO-LIGHT cells cytotoxicity, ATP luminescence;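 active means mean cytotoxicity at 5 µM above about 25%, limit read from the data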;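 further: cells exposed to compound overnight for roughly 16 to 18 hours; plate controls were DMSO wells with cells for no effect and medium without cells for full effect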
Wnt3a counter = Wnt3a reporter inhibition counter-screen | hit rate 20% among 2,500 | inhibition, % at 6.25 µM | Wnt-LIGHT cells, Wnt3a-driven luciferase reporter, luminescence | shares compounds with Gli-Sufu antag;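 active means mean inhibition above about 25%, limit read from the data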
An asterisk follows results filed as active; . = not tested or not shown. An excerpt weighted towards active compounds, which were near 4.5% of everything screened.

SMILES | 697 NFkB inh | aSyn 5UTR inh | CSC inhib | Mdm2-MdmX inh | Gli-Sufu antag | Jurkat NFkB inh | Gli antag conf | Gli cytotox | Wnt3a counter
CCOc1ccc(NCC(=O)c2ccc(C)cc2)cc1 | 2.0 | -53.3 | 15.8 | 15.2 | 60.9* | 3.2 | -4.7 | 20.9 | -77.2
COc1ccccc1NC(=O)CCN1C(=O)/C(=C/c2cc(OC)c(OC)c(OC)c2)SC1=S | 7.9 | -4.7 | -3.0 | 29.6 | 7.7 | 16.1 | . | . | .
C=CCNC(=O)c1ccc(CN2CCC(Cc3ccccc3)CC2)cc1 | -2.6 | -6.7 | -6.6 | 10.8 | 55.9* | 18.7 | 16.2 | 18.1 | -5.9
CCOC(=O)[C@@H]1[C@H]2COc3ccccc3[C@H]2N2C(=O)N(c3ccc(Cl)cc3)C(=O)[C@]12C | -3.6 | -1.5 | -14.9 | -3.6 | 0.6 | -0.8 | . | . | .
Cc1cccc(N2CCN(C(=O)C3CCC(=O)N(C4CC4)C3)CC2)c1C (centres undefined) | -0.8 | -11.5 | 2.8 | 15.2 | 12.9 | 14.4 | . | . | .
Cc1ccc(-n2nc3c(=O)n(CCCC(=O)NCc4cccc(Cl)c4)nc(C)c3c2C)cc1 | 15.1 | 44.6 | 7.9 | 44.6 | -0.5 | 26.4 | . | . | .
CCN(Cc1ccncc1)C(=O)c1cc(COc2ccc(F)cc2F)on1 | -29.9 | 5.8 | . | 21.2 | 50.8 | 0.6 | 31.7 | -8.0 | -22.5
CCC1(O)C(=O)OCc2c1cc1n(c2=O)Cc2cc3c(N)cccc3nc2-1 (centres undefined) | . | . | . | . | 84.4* | . | 62.8* | 48.9* | -83.4
O=C(NCc1ccc2c(c1)OCO2)c1cc(=O)[nH]c2ccccc12 | 0.5 | -7.2 | -9.0 | -43.6 | 2.4 | -3.3 | . | . | .
CN(Cc1ccc2c(c1)OCCO2)C(=O)CSc1ncnc2sccc12 | 6.1 | . | -12.6 | 16.7 | -2.2 | 5.5 | . | . | .
O=C(Nc1ccc(N2CCOCC2)c(S(=O)(=O)Nc2ccccc2Cl)c1)c1ccc(F)cc1 | -57.7 | . | 32.0 | 37.0 | -11.3 | 8.9 | . | . | .
Cc1ccc(S(=O)(=O)N2CCN(c3ncnc4sccc34)CC2)cc1C | -8.6 | . | . | 23.5 | 52.4 | 25.0 | 47.2* | 26.2* | 36.1*
CN1CCN(C(=O)c2ccc(N3CCCC3=O)cc2)CC1 | -1.2 | -5.5 | . | -6.7 | 60.1* | -2.0 | 19.9 | -3.1 | -9.4
COc1ccc(S(=O)(=O)Cc2ccc(C(=O)NCc3ccccc3)o2)cc1 | -14.1 | -2.4 | 6.6 | -4.3 | -2.9 | 7.0 | . | . | .
CC(C)C(NS(=O)(=O)c1cccc2nsnc12)C(=O)NC1CCCCC1C (centres undefined) | 8.4 | 28.7 | -8.1 | -10.7 | 58.3* | 22.9 | 28.1 | 4.1 | -9.2
C=CCNc1nc2c(c(=O)n(C)c(=O)n2C)n1Cc1ccc(F)cc1 | -9.5 | 5.9 | 3.8 | 16.8 | 54.0 | 27.4 | 55.4* | 19.6 | 26.0*
O=C(COc1ccc(Cl)cc1)NCCCNC(=O)c1cccnc1 | -15.5 | -2.5 | . | 3.7 | -7.8 | -11.9 | . | . | .
CCOC(=O)C1CCCN(S(=O)(=O)CCNC(=O)c2ccc(F)cc2)C1 (centres undefined) | 20.1 | 11.9 | . | 3.7 | -9.2 | 12.6 | . | . | .
O=C(NCC1CCCO1)c1ccc(Br)c(S(=O)(=O)N2CCOCC2)c1 (centres undefined) | 7.5 | . | . | -19.6 | . | -1.8 | . | . | .
CC(=O)NC(=S)Nc1ccc(NC(=O)c2cccnc2Cl)cc1 | -6.0 | -6.8 | -17.8 | 13.5 | -10.2 | -17.5 | . | . | .
COc1ccc(NC(=O)CCCNC(=O)c2ccc(Cl)cc2)cc1S(=O)(=O)N1CCOCC1 | . | . | . | . | -1.8 | . | . | . | .
O=C(NCC1CCCCC1)c1ccc(F)cc1Cl | -32.2 | -124.5 | 1.3 | -17.4 | -61.6 | -30.3 | . | . | .
Cc1nn(CC(=O)N2c3ccccc3NC(=O)C2(C)C)c(C)c1[N+](=O)[O-] | 3.9 | -12.3 | -2.8 | -0.2 | -28.4 | 8.2 | . | . | .
CCn1ccnc1CN1CCC(n2nccc2NC(=O)c2ccccc2OC)CC1 | -9.6 | 10.0 | -3.6 | 15.6 | 11.5 | 9.3 | . | . | .

Compound activity (PubChem BioAssay)
